# Source: PubChem BioAssay (several laboratories)
# Most compounds without a hit are left out; they make up all but 4.6% or so of the library.
# CF NFkB inh: cystic fibrosis NF-kB activation inhibition; actives 0.86% (n = 360,000); AID 588850; KKLEB NF-kB-GFP reporter, PAF-induced, GFP fluorescence overnight; inhibition, % at 5 µM;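 active means at least 50% inhibition at 5 µM, scaled per plate between neutral and stimulator controls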;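 further: PAF is a Pseudomonas aeruginosa culture filtrate used as stimulus; plate controls were PAF-stimulated DMSO wells for no effect and unstimulated DMSO wells for full effect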
# KKLEB tox: reduces viability of KKLEB cystic fibrosis airway cells | activity change (cytotoxicity), % at 5 µM | actives 0.36% (n = 360,000) | KKLEB CF airway cells viability, ATPlite luminescence, overnight; active compounds read low; cells stimulated with P. aeruginosa culture filtrate | AID 602141;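 active means corrected activity change at or below -50% at 5 µM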
# ABHD5-PLIN5 inh: inhibitors of human ABHD5-perilipin-5 interaction; Q00G26+Q8WTS1; Split G. princeps luciferase complementation, luminescence, 4 h; inhibition, % at 4 µM; actives 0.78% (n = 360,000);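 active means inhibition above the mean inhibition across every tested compound plus 3 SD, cut at about 22% in these data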;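 further: 0% = DMSO only wells and the 100% control is not disclosed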
# Mdm2 MdmX PPI: inhibitors of human Mdm2/MdmX interaction; SaOS-2 split-luciferase Mdm2/MdmX complementation, luminescence; actives 3% (n = 330,000); inhibition, % at 8 µM;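 active means inhibition of at least 50% at 8 µM in the primary screen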
# HIF-2a block: HIF-2a inhibition; 786-0 RCC cells HIF-2a reporter, luciferase luminescence, overnight; inhibition, % at 18.8 µM; actives 0.72% (n = 360,000); AID 624352;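 active means inhibition of the luminescence signal of 40% or more relative to plate controls, in a single-dose primary screen at 18.75 µM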
# Peg3 prom inh: inhibitors of Peg3 promoter. HeLa PEG-Prom luciferase reporter, luminescence, overnight. inhibition, % at 20 µM. actives 1.7% (n = 360,000). AID 588405;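 active means inhibition of at least 50% at 20 µM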
# Mdm2-MdmX conf: confirmation of human Mdm2/MdmX interaction inhibitors; shares compounds with Mdm2 MdmX PPI; Mdm2-MdmX binding, luminescent assay; inhibition, % at 8 µM; actives 55% (n = 10,000); in the data active means inhibition above about 40%
# Full FLuc ctr: counter-screen for Mdm2/MdmX inhibitors: full-length luciferase; shares compounds with Mdm2 MdmX PPI; AID 504607; actives 77% (n = 6,200); SaOS-2 full-length luciferase counterscreen, luminescence; inhibition, % at 8 µM;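 active means mean inhibition at 8 µM reaching about 37%, which flags the compound as non-specific, limit read from the data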;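 further: p53-null SaOS-2 cells with luciferase driven by a doxycycline-inducible promoter; compound on cells about two nights before reading with doxycycline added after day one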
# An asterisk follows results filed as active; nt = no result given.
SMILES,CF NFkB inh,KKLEB tox,ABHD5-PLIN5 inh,Mdm2 MdmX PPI,HIF-2a block,Peg3 prom inh,Mdm2-MdmX conf,others
COc1cccc(CNC[C@H]2O[C@@H](n3ccc(N)nc3=O)[C@H](O)[C@@H]2O)c1OCc1ccc(F)cc1Cl,29,-18,2,nt,6,20,nt,
Nc1nnc(-c2cn(-c3ccccc3)nc2-c2ccccc2)o1,-4,2,1,20,-57,-11,nt,
CCC12C(=O)C(CC)(C(c3ccccc3)=C1c1ccccc1)[C@@H]1C(=O)N(c3ccccc3)C(=O)C12 (some centres not stated),3,-8,-5,54*,12,30,65*,Full FLuc ctr=59*
COc1ccccc1C1CC(=O)Nc2cc(C)c(C)cc21 (configuration not stated),7,-12,-11,60*,30,38,55*,Full FLuc ctr=60*
COc1cc(C(CCN2CCCC2)c2c(OC)cc(OC)c3c(-c4ccccc4)cc(=O)oc23)cc(OC)c1OC (configuration not stated),0,-19,4,78*,-3,1,32,
OC(c1ccccc1)(c1ccccc1)c1nccn1-c1ccccc1,-5,2,-7,nt,15,20,nt,
COc1ccccc1CN(CC(=O)NCc1ccc(F)cc1)C(=O)c1csnn1,-2,7,6,-11,9,2,nt,
COc1ccc(C2=Nn3c(nnc3-c3ccco3)SC2)cc1OC,-44,16,8,55*,18,7,16,
COc1ccc(CCN(C)C(=O)c2ccc(C)c(S(=O)(=O)N3CCCCC3)c2)cc1OC,34,-12,3,20,-5,19,nt,
Cc1cc(C(=O)N/N=C/c2cc(Br)cc(Br)c2OC(=O)c2cccc(F)c2)n[nH]1,-2,5,-4,51*,1,47,64*,Full FLuc ctr=43*
O=C(NC(Nc1cc(C(F)(F)F)ccc1Cl)C(=O)c1ccccc1)c1ccccc1 (configuration not stated),7,5,-4,52*,-6,4,8,
COc1cccc(CNC(=O)[C@@H]2CCCN2C(=O)[C@@H]2CCCN2C(=O)c2ccc(Cl)cc2)c1,nt,nt,-1,nt,9,nt,nt,
CCS(=O)(=O)c1ccc(OC)c(N=Nc2ccc(O)c3ncccc23)c1,2,7,3,71*,16,-2,54*,Full FLuc ctr=50*
O=C(NC(=S)Nc1cc(-c2nc3ccccc3[nH]2)ccc1Cl)c1ccc2c(c1)OCO2,-9,-37,3,101*,-275,100*,71*,Full FLuc ctr=70*
CCOC(=O)N1CCN(Cc2cc(Cl)c3cccnc3c2O)CC1,nt,nt,nt,64*,nt,nt,51*,Full FLuc ctr=38*
CCC(=O)NC(c1ccc(OC)cc1)c1cc(Cl)c2cccnc2c1O (configuration not stated),2,2,-1,79*,9,48,81*,Full FLuc ctr=26
CCC1CC(C(=O)O)CC(=O)N1 (configuration not stated),-20,-6,3,nt,1,-2,nt,
CCN1CCN(CCCNC(=O)c2ccc3c(c2)NC(=O)/C(=C\c2cccc(C)c2)S3)CC1,8,-10,15,97*,8,107*,61*,Full FLuc ctr=63*
CCCCCCOC(=O)C(C#N)c1nc2ccccc2nc1N1CCN(CC)CC1 (configuration not stated),22,-25,12,60*,17,32,32,Full FLuc ctr=70*
COc1ccc(C(=S)N2CCN(c3ccccc3C)CC2)cc1OC,29,-2,-1,nt,4,24,nt,
Cc1cccc(OCCCC(=O)NNC(=O)c2ccccn2)c1,13,6,2,64*,8,23,52*,Full FLuc ctr=41*
Cc1ccc(C)c(N2CCN(CCCNC(=O)Cn3cccc3C(=O)c3ccccc3C)CC2)c1,36,-25,18,90*,10,107*,66*,Full FLuc ctr=43*
CCN(CC)S(=O)(=O)c1cc(NC(=O)CSc2nc3c(cc2C#N)C(=O)CC(C)(C)C3)ccc1C,22,-14,2,67*,8,54*,63*,Full FLuc ctr=45*
Cc1oc(-c2cccc(C(F)(F)F)c2)nc1CN1CCOCC1,1,16,-3,3,-7,11,nt,
CCc1nc2ccc(C(=O)Nc3cccc(OCC(=O)N(C)C)c3)cn2c1N(C)C(=O)c1cccc(OC)c1,15,-11,2,nt,10,-6,nt,
SMILES,CF NFkB inh,KKLEB tox,ABHD5-PLIN5 inh,Mdm2 MdmX PPI,HIF-2a block,Peg3 prom inh,Mdm2-MdmX conf,others
CC1C(=O)N(Cc2cn(CC3CCCCC3)nn2)CCS(=O)(=O)N1Cc1ccc(-c2cccc(CO)c2)cc1 (configuration not stated),-6,-4,-2,nt,3,15,nt,
Cc1ccc(Cc2c(-c3ccc(C)cc3)nc3ccc(Br)cn23)cc1,19,4,-10,nt,-218,-323,nt,
CN(C)c1ccc(C=NN2C(=O)CSC2=S)c(Cl)c1,-10,3,-17,nt,6,7,nt,
Cc1cccc(C)c1Oc1nc(-c2ccccc2)ncc1S(=O)(=O)c1ccccc1,4,-2,6,52*,12,18,3,
COc1ccc(CNCCC(c2ccc(OC(C)C)cc2)c2ccccc2OC)cc1 (configuration not stated),27,-32,-8,97*,28,113*,54*,Full FLuc ctr=68*
COc1ccc(-c2csc(/C(C#N)=C\c3ccc(OC)c([N+](=O)[O-])c3)n2)cc1,-15,-13,2,54*,1,6,16,
CC1=C(C(=O)N(C(C)C)C(C)C)CC(CC(=O)NCCN2CCOCC2)C(=O)N1Cc1ccccc1 (configuration not stated),-1,5,4,nt,12,-4,nt,
CC(C)C[C@H](NC(=O)c1nc[nH]c1C(=O)N[C@@H](CC(C)C)C(=O)OC(C)(C)C)C(=O)OCc1ccccc1,nt,nt,nt,64*,nt,nt,-11,
COc1ccc(N(C)C2=NS(=O)(=O)c3ccccc32)cc1,16,-16,-5,52*,19,22,69*,Full FLuc ctr=55*
COC(=O)[C@@]1(Cc2ccccc2)[C@H]2C(=O)N(Cc3ccccc3)C(=O)[C@H]2[C@H]2CN=C(SCc3ccc(C#N)cc3)N21,6,14,-2,91*,8,10,95*,Full FLuc ctr=28
COc1cc(OC)cc(C(=O)N2CCN(C(=O)c3cccnc3)CC2)c1,8,-1,1,5,18,16,nt,
O=C(Nc1ccccc1SCC1CSc2nc3ccccc3c(=O)n21)c1cccc(Cl)c1 (configuration not stated),-1,-4,7,77*,4,23,55*,Full FLuc ctr=43*
COc1cccc(C2C(C#N)=C(N)Oc3cc(N)ccc32)c1OC (configuration not stated),1,-12,2,-9,13,15,nt,
CC1(C)CC(=O)C2=C(C1)N=c1s/c(=C/c3ccc(F)c(F)c3)c(=O)n1C2c1ccc(F)cc1 (configuration not stated),10,-15,-2,46,21,24,nt,
CCN([C@H](CO)CC(C)C)S(=O)(=O)c1ccccc1,24,-4,-1,15,-4,-12,nt,
COc1ccc(CNC(=O)c2cc(S(=O)(=O)N3CCCCC3)ccc2Cl)cc1OC,6,-10,0,34,10,17,nt,
